# Source: PubChem (National Center for Advancing Translational Sciences (NCATS))
# Only some compounds are listed: those with a hit (about 12% of all), similar ones and a draw of the others.
# Sfp PPTase inh = qHTS Assay for Inhibitors of Bacillus subtilis Sfp phosphopantetheinyl transferase (PPTase); 4'-phosphopantetheinyl transferase ffp (Bacillus subtilis), Q9F4F7; Biochemical Sfp PPTase activity, qHTS; Potency, µM, for the others: largest response in the series, negative = inhibition, hits mostly inhibitors; 3.5% of 310,000 active;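 note: the enzyme is Sfp with the accession as filed and its product quenches rhodamine fluorescence; 0% = enzyme reaction without inhibitor and -100% = no enzyme wells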
#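 Step 1, compound plus 15 nM Sfp-PPTase, 15 min, room temperature. Step 2, add rhodamine-CoA (5 uM) and BHQ-2-YbbR (12.5 uM). Step 3, read 525/598 nm fluorescence at 0 and 30 min.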
# BAZ2B block = qHTS Assay for Inhibitors of BAZ2B. Bromodomain adjacent to zinc finger domain protein 2B (Homo sapiens), Q9UIF8. AlphaScreen BAZ2B-H3K14Ac peptide displacement. Potency, µM (series often up to 114 µM), inactives show at the top dose activity change, negative = inhibition, hits mostly inhibitors. 4.4% of 360,000 active. AID 504333, 2011; note: % is set by controls: 0 for no effect and ±100 for the full control effect; nearly all actives have a fitted effect of over 60% in size
# Target sequence (Q9UIF8 whole entry, looked up, the tested form may be a part): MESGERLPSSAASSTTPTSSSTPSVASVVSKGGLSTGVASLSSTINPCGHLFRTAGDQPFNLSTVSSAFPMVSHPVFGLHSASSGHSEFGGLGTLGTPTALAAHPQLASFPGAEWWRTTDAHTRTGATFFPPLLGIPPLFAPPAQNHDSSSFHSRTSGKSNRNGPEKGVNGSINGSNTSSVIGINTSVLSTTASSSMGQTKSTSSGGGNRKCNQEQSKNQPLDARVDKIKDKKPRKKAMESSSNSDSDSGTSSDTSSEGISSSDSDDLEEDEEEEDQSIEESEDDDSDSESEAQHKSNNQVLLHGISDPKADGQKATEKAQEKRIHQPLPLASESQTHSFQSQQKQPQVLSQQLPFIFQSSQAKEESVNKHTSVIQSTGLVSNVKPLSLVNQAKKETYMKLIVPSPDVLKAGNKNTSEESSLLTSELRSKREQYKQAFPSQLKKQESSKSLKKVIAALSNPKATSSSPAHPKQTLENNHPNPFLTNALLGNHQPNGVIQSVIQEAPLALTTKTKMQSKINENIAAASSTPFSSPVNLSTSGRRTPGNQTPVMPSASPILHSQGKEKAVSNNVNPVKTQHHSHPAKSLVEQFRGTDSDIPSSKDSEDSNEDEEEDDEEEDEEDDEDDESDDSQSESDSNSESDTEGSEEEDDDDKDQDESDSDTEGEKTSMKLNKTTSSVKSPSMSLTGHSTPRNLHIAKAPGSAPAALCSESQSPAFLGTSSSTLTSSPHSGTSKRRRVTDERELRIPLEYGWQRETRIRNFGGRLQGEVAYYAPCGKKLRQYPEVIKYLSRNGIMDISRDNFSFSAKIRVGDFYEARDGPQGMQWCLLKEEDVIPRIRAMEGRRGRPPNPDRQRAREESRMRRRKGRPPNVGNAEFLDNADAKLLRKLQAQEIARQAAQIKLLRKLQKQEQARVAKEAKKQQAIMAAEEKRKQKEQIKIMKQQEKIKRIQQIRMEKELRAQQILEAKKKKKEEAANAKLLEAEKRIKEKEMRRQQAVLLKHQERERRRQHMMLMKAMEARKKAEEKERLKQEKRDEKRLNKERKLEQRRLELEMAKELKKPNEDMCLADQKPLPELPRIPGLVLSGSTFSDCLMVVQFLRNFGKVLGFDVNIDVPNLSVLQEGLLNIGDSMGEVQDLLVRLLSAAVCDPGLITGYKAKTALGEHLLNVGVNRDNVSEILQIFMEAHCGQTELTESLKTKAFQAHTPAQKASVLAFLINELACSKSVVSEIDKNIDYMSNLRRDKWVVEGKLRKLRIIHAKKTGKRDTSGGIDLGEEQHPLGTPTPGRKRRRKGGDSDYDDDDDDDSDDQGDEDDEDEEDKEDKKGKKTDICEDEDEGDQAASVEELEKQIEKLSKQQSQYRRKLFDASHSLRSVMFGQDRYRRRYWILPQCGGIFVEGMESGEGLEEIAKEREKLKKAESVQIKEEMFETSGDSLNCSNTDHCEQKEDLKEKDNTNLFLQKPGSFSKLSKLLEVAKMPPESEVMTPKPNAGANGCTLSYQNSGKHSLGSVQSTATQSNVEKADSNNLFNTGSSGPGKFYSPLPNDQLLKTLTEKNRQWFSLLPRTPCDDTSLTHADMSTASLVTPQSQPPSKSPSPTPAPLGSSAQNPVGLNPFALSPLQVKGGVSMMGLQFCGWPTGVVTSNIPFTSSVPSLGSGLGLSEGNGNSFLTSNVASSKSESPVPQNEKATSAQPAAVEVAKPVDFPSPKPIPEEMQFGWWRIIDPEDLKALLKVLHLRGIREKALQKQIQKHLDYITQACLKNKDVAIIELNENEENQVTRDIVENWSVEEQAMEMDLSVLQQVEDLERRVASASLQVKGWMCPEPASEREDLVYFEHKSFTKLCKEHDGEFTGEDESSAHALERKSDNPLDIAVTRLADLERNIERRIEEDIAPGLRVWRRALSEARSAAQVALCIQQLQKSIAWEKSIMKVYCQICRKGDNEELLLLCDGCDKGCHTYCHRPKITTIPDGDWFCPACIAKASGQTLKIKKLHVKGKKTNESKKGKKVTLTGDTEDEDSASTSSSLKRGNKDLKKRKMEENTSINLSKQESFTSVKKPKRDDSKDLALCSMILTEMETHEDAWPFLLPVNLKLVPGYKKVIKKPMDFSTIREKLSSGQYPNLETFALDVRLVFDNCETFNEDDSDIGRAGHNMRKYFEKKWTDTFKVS
#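 AlphaScreen luminescence quantifies BAZ2B engagement of H3K14Ac peptide; the protein and biotinylated peptide are both at 50 nM final, buffer PBS pH 7.4 with 0.01% Tween-20, all steps at room temperature.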
# G9a inh = qHTS Assay for Inhibitors of Histone Lysine Methyltransferase G9a | Histone-lysine N-methyltransferase EHMT2 (Homo sapiens), Q96KQ7 | Potency, µM (doses to about 102 µM), for the others: top-dose activity, negative = inhibition, hits mostly inhibitors | AID 504332, 2011 | 8.8% of 350,000 active | G9a H3K9 monomethylation, AlphaScreen, 2 h; note: % is set by controls: 0 for no effect and ±100 for the full control effect; nearly all actives have a fitted effect of over 75% in size
#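 Readings reflect AlphaScreen signal from monomethyl-H3K9 antibody detection. HMT at 20 nM; substrate b-H3K9 500 nM; cofactor SAM 20 uM; 2 h RT reaction; compounds tested as titrations in qHTS with 15 min preincubation.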
# JMJD2A Tudor inh = qHTS Assay for Inhibitors of JMJD2A-Tudor Domain. AlphaScreen JMJD2A-Tudor / H3K4me3 peptide binding. Lysine-specific demethylase 4A (Homo sapiens), O75164. 4.4% of 390,000 active. AID 504339, 2011. Potency, µM (titrated, usually from 114 µM), for the others: at the highest dose activity change, negative = inhibition, hits mostly inhibitors; note: % is set by controls: 0 for no effect and ±100 for the full control effect; nearly all actives have a fitted effect of over 50% in size
# L3MBTL1 block = qHTS Assay for the Inhibitors of L3MBTL1; Lethal(3)malignant brain tumor-like protein 1 (Homo sapiens), Q9Y468; AlphaScreen L3MBTL1–H3K9me1 peptide binding; Potency, µM (highest dose often 57.1 µM), for inactives: top-dose activity, negative = inhibition, most hits filed as inhibitors; 0.66% of 230,000 active; AID 485360, 2010; note: % is set by controls: 0 for no effect and ±100 for the full control effect; nearly all actives have a fitted effect of over 60% in size
#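 L3MBTL1 50 nM + b-AHA-H3(1-15)K9me1 75 nM, 30 min RT; compound added, 30 min RT; streptavidin donor/Ni-chelate acceptor beads 10 ug/mL each final, 30 min RT dark; AlphaScreen read.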
# HP1b binding inh = HTS for Inhibitors of HP1-beta Chromodomain Interactions with Methylated Histone Tails. AlphaScreen HP1-beta / biotin-H3K9me3 peptide binding. Chromobox protein homolog 1 (Homo sapiens), P83916. 0.56% of 390,000 active. Potency, µM (titrated, usually from 114 µM), for inactives: at the highest dose activity change, negative = inhibition, most hits filed as inhibitors. AID 540317, 2011; note: nearly all actives have a fitted effect of over 70% in size
#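 Compound inhibition of the preformed complex between 50 nM HP1-beta and 50 nM biotinylated H3K9me3 peptide was read by AlphaScreen. Buffer was PBS pH 7.4 with 0.01% Tween-20. Incubations ran 30 min at room temperature, with 10 ug/mL donor/acceptor beads.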
# Starred values were filed as active, the others as inactive; ? = inconclusive; · = not tested or not shown; [ ] = another dose, or the depositor's remark. Calls come from the whole dose curve; as a rule, active = well fitted curve in the direction sought with a large enough effect; inconclusive = small, poorly fitted or top-dose-only effect, or another doubt; inactive = no such curve, though single readings can be large; an effect the other way counts as inactive or inconclusive. Potency is the fitted concentration of half-maximal effect.
SMILES,Sfp PPTase inh,BAZ2B block,G9a inh,JMJD2A Tudor inh,L3MBTL1 block,HP1b binding inh
CCOc1ccc(C(=O)Nc2nnc(SCc3cc(=O)n4ccccc4n3)s2)cc1,·,13%,9%[59 µM],7%,·,22%[57 µM]
O=C(O)c1cc(N(Cc2ccccc2O)Cc2ccccc2O)ccc1O,56µM*,·,·,50µM*,·,-28%
CCOc1ccc(CN(CCC#N)C(=S)NC(=O)c2ccccc2)cc1,-3%,-37%,1.4µM*,-25%,-2%,36%
O=C(O)/C(=C\c1ccco1)NC(=O)c1ccccc1,-27%,-29%,-23%[59 µM],-5%,-13%,39%
COc1cccc(/C=N/NC(=O)c2cnccn2)c1OC,3%,-4%,7%,20µM*,1%,18%
C/C(=N\NC(=O)c1cccc(N/N=C(\C)c2cc(O)ccc2O)c1)c1cc(O)ccc1O,8%,11µM*,?,13µM*,28µM*,?
COC(=O)C1C2CC3c4[nH]c5cc(OC)ccc5c4CCN3CC2CC(OC)C1OC (centres undefined),-24%,·,?,·,·,·
COc1ccc(-n2nc(C(=O)N(C)c3cccc(C(F)(F)F)c3)c3c4ccccc4n(C)c3c2=O)cc1,·,·,25%[59 µM],0%,·,66%
O=C1CC(c2ccco2)Sc2ccccc2N1 (centres undefined),-23%,-17%,40µM*,-26%,·,19%
CC[C@H](C)[C@H](NC(=O)[C@H](CC(=O)O)NC(=O)[C@H](CC(C)C)NC(=O)[C@H](NC(C)=O)C(c1ccccc1)c1ccccc1)C(=O)N[C@H](C(=O)N[C@@H](Cc1c[nH]c2ccccc12)C(=O)O)[C@@H](C)CC,4%,·,·,·,·,·
COc1ccc(F)c(CN2CCC(N3CCC(C(=O)N4CCOCC4)CC3)CC2)c1,20%,-14%,-41%,-7%,2%,32%
CCN1CCCC1Cn1c(-c2ccccc2)nc2c(N(CCOC)CCOC)nc(C)nc21 (centres undefined),19%,·,·,·,·,·
Cc1ccc[n+](C2C(c3ccc([N+](=O)[O-])cc3)C(C#N)=C([S-])NC2(O)C2CC2)c1 (centres undefined),25µM*,?,16µM*,-29%,·,16%
CCCCOC(=O)c1ccc(NC(=O)c2nn(C)cc2Br)cc1,5%,8%,10%[59 µM],6%[57.1 µM],11%,103%
Cc1noc(C)c1C(=O)Nc1sc2c(c1C(N)=O)CCCCC2,45µM*,?,?,-10%,?,29%
Cn1cc(Br)c(C(=O)NC(=S)Nc2ccc(S(N)(=O)=O)cc2)n1,-81%,-14%,45µM*,-7%[11.4 µM],7%,-2%
CCN1CCN(C(=S)Nc2ccc3nc4n(c(=O)c3c2)CCCCC4)CC1,13%,-8%,45µM*,-6%,3%,50%
CC(=O)Nc1c(O)nc(SCC(=O)Nc2c(C)cccc2C)[nH]c1=O,79µM*,3%,?,-23%,·,23%
Cc1cc2[nH]c(=S)[nH]c2cc1C,35µM*,-7%,1.8µM*,?,-9%,40µM*
Cc1ccc(Nc2c(-c3ccccn3)nc3ccc(Br)cn23)cc1,·,-33%,17%[59 µM],?,·,34%
CNc1ccc(C(=O)Oc2cc(O/N=[N+](\[O-])N(C)C)c([N+](=O)[O-])cc2[N+](=O)[O-])cc1,?,·,·,?,·,-1%
CCCc1nnc(NC(=O)c2nc(SCC)ncc2Cl)s1,·,-7%,?,?,·,28%
COc1ccc(-c2c3c(=O)n(C)c(=O)n(C)c3cn2-c2ccc(O)cc2)cc1,-6%,79µM*,-5%[12.7 µM],-32%,2%,?
NCC(=O)O,-21%,·,·,·,·,·
CN(Cc1cc([N+](=O)[O-])c2cccnc2c1O)C1CCCCC1,-9%,7.9µM*,11%[59 µM],·,-1%,·
SMILES,Sfp PPTase inh,BAZ2B block,G9a inh,JMJD2A Tudor inh,L3MBTL1 block,HP1b binding inh
CCCCc1ccc(-n2nc3cc(C)c(NC(=O)Cc4ccccc4)cc3n2)cc1,·,?,1.4µM*,50µM*,·,10%
O=C1Cc2cc(S(=O)(=O)N3CCN(c4ccc(Br)cc4)CC3)ccc2N1,·,·,·,141µM*,·,·
Cc1cc(C)cc(C(=O)NN2CCN(C)CC2)c1,15%,4%,3%[12.7 µM],22µM*,8%,-5%
O=C(CCCN1C(=O)/C(=C/c2cccc(Br)c2)SC1=S)N1CCOCC1,-19%,-23%,?,?,·,?
COCCn1c(SCC(=O)c2ccc3c(c2)OCCO3)nnc1C(C)C,?,0%,18µM*,79µM*,8%,-8%
O=C(CSc1ncnc2ccccc12)N1CCCC1,25%,-4%,-19%,-12%,·,30%
Cc1ccc(NC(=O)C(C)SCc2nc3sc4c(c3c(=O)[nH]2)CCCC4)nc1 (centres undefined),10%,-21%,-10%,0%,·,38%
CCCNC(=O)c1noc2c1CCc1cc(OC)ccc1-2,-2%,2%,7%,-18%[11.4 µM],·,20%
CCCNC(=O)C1CCN(c2cc(C)nc3c(-c4ccc(OC)c(OC)c4)c(C)nn23)CC1,·,-12%,0%[59 µM],0%,·,38%
COc1ccc(N2C(=O)C3C(C2=O)C(C(=O)c2ccc(Cl)cc2)N2CCCC32)cc1 (centres undefined),28µM*,?,?,?,-16%,?
COc1ccc(C2C(C(C)=O)=C(O)C(=O)N2CCO)c(OC)c1 (centres undefined),-22%,?,50µM*,?,2%,11%
CC(=O)Nc1ccc(-c2sc(Nc3cccc4ccccc34)n[n+]2-c2ccccc2)cc1,-24%,?,45µM*,-33%,-1%,23%
CC(C)CC(=O)N1c2nc(C(C)C)nn2C2(CCCCC2)[C@@H]2CCCC[C@@H]21,·,-1%,0%[59 µM],-1%,·,40%
CC1CC(=O)NC(=O)N1Cc1ccccc1 (centres undefined),·,·,·,3%,·,7%[57 µM]
Cc1cc2ccccn2c1C(=S)NC(=O)c1ccccc1,1%,14µM*,?,50µM*,?,?
CSc1nc(=O)n2cccc(C)c2n1,22%,-4%,-4%[12.7 µM],-12%,2%,58%
CC(=O)N1CCc2c(sc3c2c(=O)n(Cc2ccccc2)c(=O)n3Cc2cccc(Cl)c2)C1,·,-32%,-34%[59 µM],-23%,·,4%
